CHT block = inhibits the human high affinity choline transporter; Q9GZV3; CHT-expressing cells, membrane potential dye, choline response; hits give low values; 310,000 tested, 0.86% active; B-score at 10 µM;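 active means B-score over 3 SD under the library average, and starting fluorescence ratio not unusually high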;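 further: choline stimulus applied at its EC90 after an EC20 pre-addition; B-score computed on integrated fluorescence ratio after choline addition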
PKA-R2B activ = PKA-R2B complex activation; 340,000 tested, 0.079% active; PKA-R2B holoenzyme dissociation, Cy5-IP20 fluorescence polarization; R2B truncated from residue 108, S112A mutant; 0% DMSO only, 100% 113 µM cGMP; activation, % at 11.4 µM; P22694+P31323; AID 504700;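 active means activation above a cutoff set at the mean over all compounds plus 3 SD, cut at about 18% in these data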;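 further: higher means more holoenzyme dissociation and a rise in polarization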
Target sequence (P31323 whole entry, looked up, other chains not shown, the tested form may be a part): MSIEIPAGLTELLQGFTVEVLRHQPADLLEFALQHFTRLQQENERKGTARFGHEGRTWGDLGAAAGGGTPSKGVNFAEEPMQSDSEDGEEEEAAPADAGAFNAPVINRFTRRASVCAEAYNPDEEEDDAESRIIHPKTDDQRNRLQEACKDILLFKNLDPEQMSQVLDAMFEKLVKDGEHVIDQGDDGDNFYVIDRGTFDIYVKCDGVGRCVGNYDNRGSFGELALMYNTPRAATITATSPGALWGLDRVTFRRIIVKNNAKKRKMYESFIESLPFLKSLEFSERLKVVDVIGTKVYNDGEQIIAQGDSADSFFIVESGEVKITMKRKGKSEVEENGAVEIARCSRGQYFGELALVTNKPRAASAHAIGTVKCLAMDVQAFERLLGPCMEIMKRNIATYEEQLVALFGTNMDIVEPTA
CHT allo act = allosterically activates the human high affinity choline transporter. Q9GZV3. 310,000 tested, 0.49% active. CHT-expressing cells, membrane potential dye, choline EC20; hits give high values; LV-AA mutant CHT in HEK293 cells. B-score at 10 µM;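 active means initial fluorescence not abnormally high and integrated response B-score, plate-corrected, over 3 SD above library mean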
ANO1 block = inhibitors of mouse TMEM16A calcium-activated chloride channel. normalized B-score (activity score, 25-100; higher = stronger inhibition) at 10 µM. HEK293 TMEM16A/YFP iodide influx fluorescence, ionomycin. Q8BHY3. AID 588511. 310,000 tested, 1.2% active;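 active means ratio plate-corrected score three or more library SD toward inhibition, starting fluorescence score within five deviations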;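 further: score derived from kinetic fluorescence span divided by baseline fluorescence per well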
ANO1 activ = mouse TMEM16A channel activation, primary screen. Q8BHY3. HEK293 TMEM16A/YFP-H148Q/I152L, iodide quench fluorescence; hits give low values. B-score at 10 µM. 340,000 tested, 0.3% active;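 active means fluorescence-ratio B-score plate-corrected deviation score at least 3 library SD below zero, with starting fluorescence score within 5 deviations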;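 further: channel opened by trigger with iodide after compound preincubation; score built on the fluorescence ratio of max minus min over baseline; more negative score means more quench and so TMEM16A activation or potentiation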
PKA-R1A activ = PKA-R1A complex activation | PKA-R1A dissociation, Cy5-IP20 fluorescence polarization; scaled: DMSO 0%, 113 µM cGMP 100% | AID 504707 | P00514+P68181 | 340,000 tested, 0.083% active | activation, % at 11.4 µM;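 active means percent activation above the mean of all tested compounds plus 3 SD, cut at about 19% in these data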;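 further: higher means more PKAc released from R1A so a rise in polarization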
CHT inh conf = confirmation of human choline transporter CHT inhibitors; 2,400 tested, 70% active; CHT activity remaining % of control (hits give low values), % at 10 µM; shares compounds with CHT block; AID 493221; CHT-expressing cells, choline membrane potential dye; LV-to-AA substituted CHT, HEK293 cells;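 active means choline transporter activity left, mean of duplicates at 10 µM, below buffer-only control mean minus 3 SD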;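 further: depolarization triggered by choline at its EC90 following an EC20 pre-addition; 0% = hemicholinium-3 full block and 100% = buffer-only control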
HEK293 MPD ctr = CHT inhibitor counter-screen hit in parental HEK293 cells | AID 493222 | membrane potential dye, choline response; active = decrease or increase beyond buffer ±3SD | shares compounds with CHT block | 2,400 tested, 4% active | membrane potential ratio readout (active if shifted either direction beyond buffer ±3SD; no single direction) at 10 µM;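 further: parental cells lack the transporter so any hit is non-specific; ratio is peak minus trough fluorescence over baseline after EC90 choline challenge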
* marks the source's active call; other numbers are inactive results; i = inactive; / = not tested or not shown. Hits are enriched below; roughly 2.5% of the tested compounds scored in any of these assays.

SMILES	CHT block	PKA-R2B activ	CHT allo act	ANO1 block	ANO1 activ	PKA-R1A activ	CHT inh conf	HEK293 MPD ctr
Fc1cc(Br)ccc1Nc1nc2ccccc2n2nnnc12	i	1	i	i	i	4	/	/
CC1=C(C(=O)OC(C)C)C(c2ccc(Br)s2)NC(=O)N1C (centres undefined)	-5.1*	-13	i	i	i	-5	58%*	i
Cc1cccc2c(=O)n(C(=O)c3ccccc3)c(N)nc12	/	1	/	/	/	12	/	/
COc1cccc(CCNC(=O)c2ccc(OC)c(OC3CCN(C(C)C)CC3)c2)c1	-13*	3	i	i	i	-7	12%*	i
CC1CCN(S(=O)(=O)c2ccc3c(c2)N(CC(=O)NCCCN2CCCCC2)C(=O)CS3)CC1	i	7	i	i	i	5	/	/
C/C=C\C=C/C(=O)Nc1cccc(C2=NOC3(C2)C[C@H](C(N)=O)N(C(=O)Cc2ccc([N+](=O)[O-])cc2)C3)c1 (some centres undefined)	i	2	i	i	i	-3	/	/
Cc1cc(C)n2nc(SCc3ccccc3)nc2n1	i	-5	i	i	i	-2	/	/
O=C(COc1cccc(Cl)c1)NNC(=S)Nc1ccccc1	i	-2	i	i	i	-3	/	/
CCOCCCN(C)C1CCN(C(=O)c2oc3ccccc3c2NC(=O)c2cccc([N+](=O)[O-])c2)CC1	-6.3*	7	i	i	i	-6	38%*	4.3*
CCCCNS(=O)(=O)c1ccc(NC(=O)Cc2ccccc2[N+](=O)[O-])cc1	-6*	0	i	i	i	-3	43%*	i
CCn1c(N2CCN(S(=O)(=O)c3ccc(OC)cc3)CC2)nc2ccccc21	-7.9*	4	i	i	i	-4	71%*	i
O=C(O)c1[nH]c2ccc(Cl)cc2c1CC(=O)N1CCN(c2ccccc2)CC1	-7.6*	3	i	i	i	9	36%*	i
Cc1noc(C)c1CSCC(=O)Nc1cccc(C(F)(F)F)c1	/	11	/	/	i	5	/	/
O=S(=O)(Nc1ccc(-n2cnnn2)cc1)c1cccc(F)c1	/	-1	/	/	i	-5	/	/
CN(C)C(CNS(=O)(=O)c1cc([N+](=O)[O-])ccc1Cl)c1ccco1 (centres undefined)	/	-3	/	/	i	-1	/	/
O=C(COC(=O)CCCSc1nc2ccccc2[nH]1)NC(=O)NC1CCCC1	-7.3*	11	i	i	i	10	62%*	i
Cc1sc2ncnc(N(C)Cc3ccco3)c2c1C	-5.1*	-2	i	i	i	-7	i	i
CC(C)COc1nc2ccccc2nc1N1CCN(C)CC1	-6*	-2	i	i	i	-4	41%*	i
Cc1ccc(S(=O)(=O)N2CCC[C@H]2C(=O)OCC(=O)Nc2ccc3c(c2)OCO3)cc1	/	3	/	/	i	3	/	/
CC1CCN(CCCNC(=O)C2CCC(CNS(=O)(=O)c3ccccc3)CC2)CC1 (centres undefined)	i	-1	i	i	i	-4	/	/
CCOC(=O)C1(Cc2cccc(OC)c2)CCN(CC2CC=CCC2)CC1 (centres undefined)	i	-17	i	i	i	-2	/	/
CCOc1ccc2nc(Cl)c(CN(C(C)=O)C3CCCCC3)cc2c1	-5.5*	-6	i	i	i	1	i	i

Assay outcomes from PubChem BioAssay.
